Reference: PubChem BioAssay AID652257 (The Scripps Research Institute Molecular Screening Center, 2013)
In all, about 370,000 compounds went through this assay and about 4,800 (1.3%) were called active. Many of the other results were omitted from the sample, so actives are more common in it than they were. A number with no mark means an inactive call.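 The calls were made as follows: active = inhibition above about 21% made by adding two undisclosed values (limit read from the data); inactive = the rest.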

Target: Protein arginine N-methyltransferase 1 (Homo sapiens) (UniProt Q99873)
Assay: PRMT1 methyltransferase inhibitors, primary screen, biochemical, fluorescence polarization (AID 652257)
Conditions: recombinant PRMT1, activity-based probe fluorescence polarization; at 2.79 µM; active compounds read high

Chain of Protein arginine N-methyltransferase 1 (Homo sapiens) (Q99873 whole entry, looked up): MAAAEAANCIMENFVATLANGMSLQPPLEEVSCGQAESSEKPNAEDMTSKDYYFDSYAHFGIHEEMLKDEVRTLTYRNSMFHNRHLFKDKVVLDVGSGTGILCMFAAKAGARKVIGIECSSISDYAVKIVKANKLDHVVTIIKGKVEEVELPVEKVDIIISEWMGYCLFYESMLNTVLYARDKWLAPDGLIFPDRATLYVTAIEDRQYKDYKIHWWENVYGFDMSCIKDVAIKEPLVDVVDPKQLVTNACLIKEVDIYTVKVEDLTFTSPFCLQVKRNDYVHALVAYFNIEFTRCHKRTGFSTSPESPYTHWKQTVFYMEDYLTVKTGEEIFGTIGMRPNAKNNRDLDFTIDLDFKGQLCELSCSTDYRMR

SMILES | inhibition
CCOC(=O)C1=C(C)NC2=C(C(=O)CC(C)(C)C2)C1c1ccc2c(c1)OCO2 (configuration not stated) | -1.8%
CC(C)CNS(=O)(=O)CC1NCCc2ccccc21 (configuration not stated) | 4.3%
COC(=O)[C@]1(Cc2ccccc2)NC=C(C(=O)c2ccccc2)[C@@H]1c1cccc(OC)c1 | 2.58%
CCc1cccc(CC)c1N1C(=O)CC(Sc2ccccc2N)C1=O (configuration not stated) | -1.17%
CCOC(=O)[C@@]12CCC3=C1N(CCC3)C(=O)[C@H](CC(=O)N1CCN(C(=O)c3ccco3)CC1)C2 | -2.33%
Cc1ccnc(-n2sc3ccccc3c2=O)n1 | 90.7% (active)
CCc1n[nH]c(=S)n1/N=C/c1c[nH]c2ccc(Br)cc12 | 29.8% (active)
O=C(O)C1CCN(S(=O)(=O)N2CCOCC2)CC1 | 0.67%
CC(C)CNC(=O)COC(=O)/C=C/c1ccco1 | 3.56%
CN(C)C(=O)CCc1ccc2c3c([nH]c2c1)[C@]1(CCc2ccccc2)[C@@H](C(=O)N2CCCCC2)C[C@H](CC(=O)NCCC2=CCCCC2)C(=O)N1CC3 | -1.05%
O=C(NCc1cccs1)C1CCN(S(=O)(=O)c2ccccc2[N+](=O)[O-])CC1 | -2.52%
CCN(CC)C(=O)CSc1nnc(CNc2ccc(F)cc2)n1Cc1ccco1 | 10.1%
CN(C)C(=O)N=NC(=O)N(C)C | 27.4% (active)
COc1ccc(C(C#N)Nc2ccccc2C)cc1 (configuration not stated) | 1.86%
CCOc1ccc(NC(=O)C(C)N2C(=O)c3ccccc3C2=O)cc1 (configuration not stated) | -1.49%
O=C(COc1ccc(Cl)cc1[N+](=O)[O-])N1CCCCC1 | -4.9%
O=c1[nH]c2ccccc2s1 | 5.51%
COc1ccc(C)cc1NC(=S)Nc1ccccc1SC | 1.24%
O=C(c1cccnc1)N(c1cc2sc(=O)oc2c2ccccc12)S(=O)(=O)c1ccccc1 | 78.8% (active)
CCC(NC(=O)C1C2C=CC3(CN(Cc4ccccc4)C(=O)C13)O2)c1ccccc1 (configuration not stated) | 2.19%
COc1ccccc1CN(C)C(=O)C1(c2ccc(Cl)cc2)CC1 | -2.06%
Nc1ccccc1C(=O)NC1CCCCNC1=O (configuration not stated) | -3.31%
CCOC(=O)c1ccc(NC(=S)N2CCN(c3ccccn3)CC2)cc1 | -2.24%
COc1ccc(Cn2cc(COC(=O)N(C)Cc3ccccc3)nn2)cc1 | -6.72%
CC1(C)SC2c3ccccc3C(=O)N2[C@@H]1C(=O)NCc1ccco1 (some centres not stated) | 2.92%
O=C(Nc1cc(S(=O)(=O)N2CCOCC2)ccc1OCC(F)(F)F)c1ccc(N2CCCC2=O)cc1 | -0.65%

SMILES | inhibition
Cc1cc(C)c(NC(=O)CN2CCOCCOCCOCCOCC2)c(C)c1 | -1.78%
C=CS(=O)(=O)N(Cc1nnn(Cc2ccccc2)c1Br)[C@H](C(=O)OC)C(C)C | -6.2%
O=C(CCN1C(=O)c2ccccc2C1=O)NCCCn1ccnc1 | 1.79%
Cc1cc2nc3c(=O)[nH]c(=O)nc-3n(C[C@H](O)[C@H](O)[C@H](O)CO)c2cc1C | 85.4% (active)
CCOc1ccc(CCNC(=O)COC(=O)C2CCN(c3ccc(C(F)(F)F)cn3)CC2)cc1OCC | -0.97%
Cc1ccc(NC(=O)CSc2nn3c(=O)c(C)nnc3s2)cc1Cl | 1.57%
O=C(OCC(=O)N1CCCCCC1)c1cccc(Cl)c1Cl | -1.11%
CCc1ccccc1N1C(=O)C2C3CC(=O)C(c4ccccc43)C2C1=O (configuration not stated) | -4.03%
Nn1c(SCC(=O)Nc2cccc3ccccc23)nnc1-c1cc(-c2ccc(F)cc2)n[nH]1 | 2.17%
O=C(O)c1ccc(/C=C2\SC(=S)N(NC(=O)c3ccc(Br)cc3)C2=O)cc1 | 30.2% (active)
CN1C(=O)c2cc(NS(C)(=O)=O)ccc2OC[C@@H]2O[C@@H](CC(=O)NCc3ccc(-c4ccccc4)cc3)CC[C@H]21 | -3.76%
O=C(CC1N=C2c3ccccc3N=C(SCc3ccccc3Cl)N2C1=O)NCc1ccco1 (configuration not stated) | 26.2% (active)
Cc1cc(NC(=O)COC(=O)/C=C/c2ccc(C)o2)no1 | 5.65%
CC(=O)Nc1ccc(N2C(=O)CC(Sc3nccc(C)n3)C2=O)cc1 (configuration not stated) | 15.5%
Cc1ccc(/C=C/C(=O)Nc2cc(S(=O)(=O)N3CCCCCC3)ccc2OCC(F)(F)F)o1 | 24.7% (active)
COc1ccccc1NC(=O)CCN1CCN(c2ccc(Cl)cc2)CC1 | 1.94%
COc1ccc(OC)c(C(O)c2nc3ccccc3n2C)c1 (configuration not stated) | 5.63%
COc1ccc(-c2cc(-c3nnc(SCc4ccc([N+](=O)[O-])cc4)n3N)[nH]n2)cc1 | -4.36%
CN(CCOc1ccccc1)Cc1nc2cc(Cl)ccc2c(=O)[nH]1 | 2.3%
CCOC(=O)c1ccn(-c2nc(-c3ccco3)cc(C(F)(F)F)n2)n1 | 3.19%
Cc1cc(-c2n[nH]c(=S)n2-c2ccc(C)c(C)c2)no1 | 4.04%
O=C(Nc1ccc(F)cc1)c1cccnc1N1CCOCC1 | 0.36%
Cc1ccc(-c2nnc(SCC(=O)Nc3ccc(Oc4ccccc4)cc3)n2Cc2ccco2)cc1 | 4.18%
CC(C)(C)c1nnc2sc(SCC(O)=C(C#N)c3nc4ccccc4[nH]3)nn2c1=O | 21.6% (active)
Cc1ccc(Cc2c(-c3ccc(C)cc3)nc3c4ccccc4ccn23)cc1 | -3.94%
Cc1ccc(CSCC(N)C(=O)O)cc1 (configuration not stated) | 0.39%
